Source: PubChem BioAssay (NCI)
This is part of a sample that, as a whole, favours compounds with a hit. Of some 79,000 tested, about 15% had one in any assay. Unmarked numbers belong to inactive results. Active and inactive are the calls of the source. Rule as the data show it: active = growth inhibition above about 70%; inactive = the rest.

What was measured:
[1] = NCI Yeast Anticancer Drug Screen. Data for the rad50 strain (AID 155);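 also: 0% = growth of vehicle-only cultures of the same strain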; settings: S. cerevisiae rad50 strain growth inhibition; at 50.0 µM; stronger effect = higher value
How it was run: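 DNA repair mutant yeast, compound exposure, growth read-out; inhibition is taken relative to vehicle.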

[2] = NCI Yeast Anticancer Drug Screen. Data for the mec2-1 strain (AID 157); settings: S. cerevisiae mec2-1 strain, at 50.0 µM, stronger effect = higher value
How it was run: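 Test agents were screened against the mec2-1 yeast strain, with defined DNA repair or cell cycle alteration. Growth was scored as inhibition against vehicle-only controls.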

[3] = NCI Yeast Anticancer Drug Screen. Data for the sgs1 mgt1 strain (AID 161);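 also: 0% = growth of cultures given vehicle only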; settings: S. cerevisiae sgs1 mgt1 strain, at 50.0 µM, stronger effect = higher value
How it was run: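 Test agents were incubated with a DNA-repair-mutant yeast strain. Growth was then read and compared against vehicle-treated controls.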

[4] = NCI Yeast Anticancer Drug Screen. Data for the cln2 rad14 strain (AID 165);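 also: 0% = growth equal to vehicle treated cultures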; settings: S. cerevisiae cln2 rad14 strain, at 50.0 µM, stronger effect = higher value
How it was run: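 Growth of compound-exposed yeast (cln2 rad14 genotype) measured and expressed as inhibition relative to vehicle.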

[5] = NCI Yeast Anticancer Drug Screen. Data for the bub3 strain (AID 167); settings: S. cerevisiae bub3 mutant strain, at 50.0 µM, stronger effect = higher value
How it was run: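 In this screen, a yeast mutant lacking normal mitotic checkpoint function is challenged with compound. Relative growth versus vehicle gives the inhibition value.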

[6] = NCI Yeast Anticancer Drug Screen. Data for the mlh1 rad18 strain (AID 175); settings: S. cerevisiae mlh1 rad18 strain growth inhibition; at 50.0 µM; stronger effect = higher value
How it was run: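 In this whole-cell yeast screen, a strain with altered DNA damage repair is challenged with compound, and its growth is measured against matched vehicle-treated controls.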

O=C1c2ccccc2C(=O)N1CNc1cccc(NCN2C(=O)c3ccccc3C2=O)n1
growth inhibition [1]: -35.8%
growth inhibition [2]: -22.1%
growth inhibition [3]: -23.1%
growth inhibition [4]: 13.4%
growth inhibition [5]: -6.5%

Cc1nc(N)nc(N)c1N1CCN(c2ccc(C(=O)NC(C(=O)O)C(=O)O)cc2)CC1
growth inhibition [1]: -4.8%
growth inhibition [2]: -15.6%
growth inhibition [3]: -25.8%
growth inhibition [4]: 4.55%
growth inhibition [5]: -38.2%

COc1ccc([N+](=O)[O-])cc1NC(=O)c1ccc(Cl)cc1
growth inhibition [1]: 12%
growth inhibition [2]: 29.7%
growth inhibition [3]: 35.6%
growth inhibition [4]: 16.9%
growth inhibition [5]: 28%

O=[N+]([O-])c1ccc(-c2nnn(Cc3ccco3)c2N2CCCCC2)cc1
growth inhibition [1]: 69.6%
growth inhibition [2]: 70.7% (active)
growth inhibition [3]: 91.2% (active)
growth inhibition [4]: 84.2% (active)
growth inhibition [5]: 95.7% (active)

COC(=O)c1c2c(cc3c1CCC3)CCC2
growth inhibition [1]: -21.1%
growth inhibition [2]: -3.15%
growth inhibition [3]: -31.8%
growth inhibition [4]: 14.8%
growth inhibition [5]: 32.9%

O=Cc1cccc2c([N+](=O)[O-])cccc12
growth inhibition [1]: 55.5%
growth inhibition [2]: 19.5%
growth inhibition [3]: 32.6%
growth inhibition [4]: 6.95%
growth inhibition [5]: -1.9%

CCCCC[N+]1([O-])CCOCC1
growth inhibition [1]: 4.05%
growth inhibition [2]: -4.1%
growth inhibition [3]: -7.1%
growth inhibition [4]: -24.4%
growth inhibition [5]: -3.1%

NC1C([O-])OC(CO)C(O)C1O.O=C1OC(C(O)CO)C([O-])=C1[OH2+].[Cu+2] (centres undefined)
growth inhibition [1]: -0.4%
growth inhibition [2]: -0.15%
growth inhibition [3]: -19.6%
growth inhibition [4]: -8.25%
growth inhibition [5]: -1.55%

Cc1cc(C)c(C(=O)CSC(=N)N)c(C)c1
growth inhibition [1]: -4.45%
growth inhibition [2]: 11.3%
growth inhibition [3]: 7.5%
growth inhibition [4]: -6.6%
growth inhibition [5]: 9.55%

Nc1c(S(N)(=O)=O)cc(S(N)(=O)=O)cc1S(N)(=O)=O
growth inhibition [1]: 0.75%
growth inhibition [2]: -20.6%
growth inhibition [3]: -36%
growth inhibition [4]: -24.6%
growth inhibition [5]: -29.2%

COc1ccc(N=C2[Se]C(=NC(=O)c3ccccc3)N(c3ccc(OC)cc3)C2=Nc2ccc(OC)cc2)cc1
growth inhibition [1]: 13.1%
growth inhibition [2]: -25.5%
growth inhibition [3]: -22.2%
growth inhibition [4]: -36%
growth inhibition [5]: 1.3%

O=C(Cc1ccccc1)NC(CSSCC(NC(=O)Cc1ccccc1)C(=O)O)C(=O)O (centres undefined)
growth inhibition [1]: 26.3%
growth inhibition [2]: 10.8%
growth inhibition [3]: 36.6%
growth inhibition [4]: -37.1%
growth inhibition [5]: 3.2%

CCCC(C(=O)O)(c1ccccc1)c1ccccc1
growth inhibition [1]: 11.3%
growth inhibition [2]: 0.55%
growth inhibition [3]: 5.45%
growth inhibition [4]: -24.9%
growth inhibition [5]: 7.5%

CN(C)CCSS(=O)(=O)O
growth inhibition [1]: -4.9%
growth inhibition [2]: -23.1%
growth inhibition [3]: -26.3%
growth inhibition [4]: 16.6%
growth inhibition [5]: -19.1%

N#CSCCOCCOC(=O)NC1CCCCC1
growth inhibition [1]: 10.2%
growth inhibition [2]: 4.75%
growth inhibition [3]: 14.7%
growth inhibition [4]: 5.25%
growth inhibition [5]: 16.2%

CNC(=S)NNc1ncnc2c1ncn2-c1ccc(C)cc1
growth inhibition [1]: -30.4%
growth inhibition [2]: 6.3%
growth inhibition [3]: 5.45%
growth inhibition [4]: 29.7%
growth inhibition [5]: 11.4%

CCCCCCCCCCCCCCCCCCOc1c(Cl)c(Cl)c(Cl)c(Cl)c1Cl
growth inhibition [1]: 15.1%
growth inhibition [2]: -1.55%
growth inhibition [3]: -8.25%
growth inhibition [4]: -25.9%
growth inhibition [5]: -7.4%
growth inhibition [6]: -8.1%

CN(C)c1ncnc2c1cnn2-c1ccc(Cl)cc1
growth inhibition [1]: -6.15%
growth inhibition [2]: -6.2%
growth inhibition [3]: -9.3%
growth inhibition [4]: -36.6%
growth inhibition [5]: -0.95%

C=C(Cl)C(=O)O
growth inhibition [1]: -11.3%
growth inhibition [2]: -20.2%
growth inhibition [3]: 18.9%
growth inhibition [4]: -0.55%
growth inhibition [5]: -25.4%

Cc1ccccc1C(=O)N(C(C)C)C(C)C
growth inhibition [1]: 12.8%
growth inhibition [2]: -6.45%
growth inhibition [3]: 7.2%
growth inhibition [4]: -12.6%
growth inhibition [5]: 15.2%

CC(O)C1C(C(=O)O)C2C(C)OC(=O)C12 (centres undefined)
growth inhibition [1]: -0.6%
growth inhibition [2]: -3.4%
growth inhibition [3]: -0.8%
growth inhibition [4]: 52.5%
growth inhibition [5]: 2.45%

CC(=O)NNc1nc(C)c(C(=O)NNC(=O)C(=O)Nc2c(Cl)cc([N+](=O)[O-])cc2Cl)s1
growth inhibition [1]: 41.2%
growth inhibition [2]: 22.9%
growth inhibition [3]: 45.7%
growth inhibition [4]: 29%
growth inhibition [5]: 42.7%

Nc1c2ccccc2nc2nccnc12
growth inhibition [1]: 3.6%
growth inhibition [2]: 2.65%
growth inhibition [3]: 5.95%
growth inhibition [4]: 16.9%
growth inhibition [5]: -3%

COc1cc(C2c3cc4c(cc3OC(NNC(N)=O)C2C)OCO4)cc(OC)c1OC (centres undefined)
growth inhibition [1]: -4.1%
growth inhibition [2]: 6.4%
growth inhibition [3]: 6.7%
growth inhibition [4]: -19.6%
growth inhibition [5]: 11.5%

Cc1cccc(NC(=O)Oc2cc(C)c(Cl)cc2C(C)C)c1
growth inhibition [1]: 93% (active)
growth inhibition [2]: 98.9% (active)
growth inhibition [3]: 96.8% (active)
growth inhibition [4]: 93.3% (active)
growth inhibition [5]: 98.5% (active)

O=c1c2ccccc2n2n1Cc1ccccc1C2
growth inhibition [1]: 38.1%
growth inhibition [2]: 9.1%
growth inhibition [3]: -11.5%
growth inhibition [4]: 6.95%
growth inhibition [5]: 12.2%

O.[Cl][Co]([Cl])[Cl].c1c[nH]cn1.c1c[nH]cn1
growth inhibition [1]: -0.85%
growth inhibition [2]: -5.6%
growth inhibition [3]: 15%
growth inhibition [4]: 1.95%
growth inhibition [5]: 8.4%

COc1ccc2c(c1)-c1c3c(cc4ccnc(c14)C2=O)OCO3
growth inhibition [1]: 91.7% (active)
growth inhibition [2]: 93% (active)
growth inhibition [3]: 93.4% (active)
growth inhibition [4]: 91.5% (active)
growth inhibition [5]: 92% (active)

COC(=O)c1cc([O-])c2sc(C)c(C)[n+]2n1
growth inhibition [1]: 4.25%
growth inhibition [2]: 19.6%
growth inhibition [3]: 25.7%
growth inhibition [4]: 35.6%
growth inhibition [5]: -4.05%

Cc1cc(C)c(Cc2c(C)cc(C)cc2C)c(C)c1
growth inhibition [1]: 14.8%
growth inhibition [2]: -25.6%
growth inhibition [3]: 7.25%
growth inhibition [4]: -2.85%
growth inhibition [5]: 23.9%

CCC(O)C(CC)CC (centres undefined)
growth inhibition [1]: 13.8%
growth inhibition [2]: -19.7%
growth inhibition [3]: -4.2%
growth inhibition [4]: 17%
growth inhibition [5]: -10.2%

COC(=O)c1cc2cccn2cn1
growth inhibition [1]: -5.9%
growth inhibition [2]: -11.3%
growth inhibition [3]: -13.2%
growth inhibition [4]: -27.4%
growth inhibition [5]: -27.9%

C[N+](C)(N)c1nc(N)c(C#N)c(C#N)c1C#N
growth inhibition [1]: 13.6%
growth inhibition [2]: -18.7%
growth inhibition [3]: -10.9%
growth inhibition [4]: -24.4%
growth inhibition [5]: 5.1%

CC1(c2ccc3cccc(F)c3c2)OC(=O)c2ccccc21 (centres undefined)
growth inhibition [1]: 2%
growth inhibition [2]: 1.65%
growth inhibition [3]: -2.95%
growth inhibition [4]: -68.8%
growth inhibition [5]: -4.25%

C#CCI
growth inhibition [1]: 20.9%
growth inhibition [2]: 6.5%
growth inhibition [3]: 6.95%
growth inhibition [4]: 33.9%
growth inhibition [5]: 7.35%

CCCCCCCCCCCCCC(=O)Oc1ccc([N+](=O)[O-])cc1
growth inhibition [1]: -2.65%
growth inhibition [2]: 0.05%
growth inhibition [3]: -13.1%
growth inhibition [4]: 11.2%
growth inhibition [5]: -9.2%

Cc1ccc(NC(=O)C2C(=O)N(c3ccc(C)c(C)c3)C(=O)C2N=N)cc1C (centres undefined)
growth inhibition [1]: 7.9%
growth inhibition [2]: 34.8%
growth inhibition [3]: 26.6%
growth inhibition [4]: -41.8%
growth inhibition [5]: 0.35%

CCN(CC)CCN(C(=O)c1ccc(F)cc1)c1ccccc1N
growth inhibition [1]: -13.2%
growth inhibition [2]: -34.1%
growth inhibition [3]: -23.6%
growth inhibition [4]: -11.9%
growth inhibition [5]: 3.85%

CCOC(C#CC(=O)C(C)C)OCC
growth inhibition [1]: -17.2%
growth inhibition [2]: 3.15%
growth inhibition [3]: 0.85%
growth inhibition [4]: 2.25%
growth inhibition [5]: 27.4%

CCCCCCCCCCCCCCCCSC(=N)N
growth inhibition [1]: 25.2%
growth inhibition [2]: 21.2%
growth inhibition [3]: 55.8%
growth inhibition [4]: 14.1%
growth inhibition [5]: 40%

CCCC(=O)N(CC)CC
growth inhibition [1]: 11.2%
growth inhibition [2]: -8.6%
growth inhibition [3]: -0.8%
growth inhibition [4]: -15%
growth inhibition [5]: 0%
growth inhibition [6]: -20.9%

C=C1c2[nH]c3ccccc3c2CC(C(=O)O)N1C(O)c1ccc(S(=O)(=O)O)cc1 (centres undefined)
growth inhibition [1]: 11.5%
growth inhibition [2]: -7.95%
growth inhibition [3]: -3.5%
growth inhibition [4]: -45.6%
growth inhibition [5]: -8.05%
growth inhibition [6]: 3.75%

CC(=O)N=C1N(/C=C2\C(=O)Oc3ccccc3C2=O)C(=O)/C(=C/c2ccc3c(c2)OCO3)N1C
growth inhibition [1]: 21.6%
growth inhibition [2]: -5.55%
growth inhibition [3]: 5.25%
growth inhibition [4]: 9.4%
growth inhibition [5]: -6.35%
growth inhibition [6]: 10.5%

COC(=O)CCNCCSC(=O)c1ccccc1
growth inhibition [1]: 23.5%
growth inhibition [2]: -9.1%
growth inhibition [3]: -6%
growth inhibition [4]: 12.9%
growth inhibition [5]: 8.55%
growth inhibition [6]: 4.6%

COc1ccc(-c2nnc3n(C)c4ccccc4n3c2=O)cc1
growth inhibition [1]: 3.25%
growth inhibition [2]: 8.55%
growth inhibition [3]: 16.4%
growth inhibition [4]: 26.5%
growth inhibition [5]: 23.4%
growth inhibition [6]: -23.2%

COc1ccc(CC(C)SC(CC(=O)O)C(=O)O)cc1 (centres undefined)
growth inhibition [1]: 3.45%
growth inhibition [2]: -1%
growth inhibition [3]: 16.4%
growth inhibition [4]: -37.9%
growth inhibition [5]: 7.95%
growth inhibition [6]: -8.2%

N#CCCCCN1CCCCC1
growth inhibition [1]: -4.85%
growth inhibition [2]: -20.9%
growth inhibition [3]: -9.95%
growth inhibition [4]: 9.8%
growth inhibition [5]: -14.6%
growth inhibition [6]: 13.6%

COc1cc(C(c2c(O)c3ccccc3oc2=O)N2CCCC2)cc(OC)c1OC (centres undefined)
growth inhibition [1]: -1.2%
growth inhibition [2]: 5%
growth inhibition [3]: 7.05%
growth inhibition [4]: 4.05%
growth inhibition [5]: -0.3%
growth inhibition [6]: 2.7%
